Assay results reported in PubChem BioAssay AID1794808 (University of Kansas High Throughput Screening Laboratory, 2022).
Values joined by “and” are separate entries in the source; they are usually repeats but may differ in a detail not shown here. Identical values can stand only once. The campaign covered roughly 210,000 compounds. About 520 (0.25%) were called active. This is one part of a sample in which actives are shown more often than they occur. Rule as the data show it: active = inhibition above about 50%; inactive = the rest. Some structures have more than one record in an assay (separate samples or runs), and their calls can disagree.

Each compound was assayed on Plasmodium falciparum apicoplast DNA polymerase (apPOL) (assay: Pf-apPOL inhibitors, biochemical, fluorescence (AID 1794808)). Details: Recombinant Pf-apPOL, molecular beacon fluorescence, 1.5 h; at 10 µM; stronger effect = higher value.

SMILES	inhibition
O=C1C(Nc2ccccc2)=CC(c2ccc([N+](=O)[O-])cc2)N1c1ccccc1 (configuration not stated)	8.9% (inactive)
O=C(NCCC1=CCCCC1)C(=O)NCC(c1ccc2c(c1)OCO2)N1CCOCC1 (configuration not stated)	-1.8% (inactive)
CC1CCCCC1NS(=O)(=O)c1cc(C(=O)Nc2ccc(F)c(F)c2)ccc1F (configuration not stated)	37.3% (inactive)
O=C(Nc1nnc(CSCc2ccccc2)s1)c1ccc(F)cc1	-1.1% (inactive)
CNC(=O)CSc1nc2ccccc2[nH]1	-7.9% (inactive)
O=C(Nc1ccc(Cl)cc1)NC1(C(F)(F)F)Oc2ccccc2O1	1.5% (inactive)
CCOc1ccc(-c2cc3n(n2)CCCN(C(=O)c2ccccn2)C3)cc1	-2.1% (inactive)
O=C(NCCCN1CCOCC1)c1cc2c(=O)oc3ccccc3c2s1	1.2% (inactive)
CN(C)c1ccc(/C=C(\C#N)c2ccc([N+](=O)[O-])cc2)cc1Br	-5.5% (inactive)
O=C(NC1CCCC1)c1ccc(-n2nc(N3CCCC3)ccc2=O)cc1	4.7% (inactive)
Cc1cc(C)nc(NC(=O)c2ccc([N+](=O)[O-])cc2Cl)c1	5.5% (inactive)
CCN(CC)S(=O)(=O)c1ccc(Cl)c(C(=O)O)c1	-5% (inactive)
Cc1ccc2c(c1)C(=O)C(=O)S2	53.9% (active)
O=C(NC1CCCCC1)c1ccccc1NC(=O)C1COc2ccccc2O1 (configuration not stated)	-3.8% (inactive)
Cc1cc(C)n(-c2ccc(C(=O)NC3CCCC3)cn2)n1	2% (inactive)
COc1cc(C(=O)N2CCC(c3noc(-c4cccc(F)c4)n3)CC2)cc(OC)c1OC	0.1% (inactive)
O=C(c1ccccc1)c1ccc(OCCNC(=O)c2ccccc2Br)cc1	-3.3% (inactive)
COc1cc(OC)c(OC)cc1CN1CCCC1c1cc(C)on1 (configuration not stated)	3.3% (inactive)
Cc1ccc(C)c(OCC(=O)Nc2ccccc2C(N)=O)c1	4.8% (inactive)
COc1ccc(C2=NOC(C(=O)N3CCCc4ccccc43)C2)cc1OC (configuration not stated)	-3.1% (inactive)
O=C(NCCc1ccccc1)N1CCC(n2c(-c3ccoc3)nc3cccnc32)C1 (configuration not stated)	-2% (inactive)
CC(=O)Nc1ccc(C(=O)N2CCN(c3cccc(Cl)c3)CC2)cc1	9.7% (inactive)
O=C(Cc1ccsc1)N1CCn2cnnc2C1	0.2% (inactive)
CC(=O)N1CCc2ccccc2C1C(=O)NCc1ccc(C)cc1 (configuration not stated)	-0.9% (inactive)
CCn1ccc(C(=O)N2CCCC2c2cccc(F)c2)n1 (configuration not stated)	-3.5% (inactive)

SMILES	inhibition
COc1ccc(C=C2Oc3c(ccc(O)c3CN3CCCCCC3)C2=O)cc1OC	-19.5% (inactive)
Cc1cccc(NC(=O)CC2SC(=Nc3ccccc3)NC2=O)c1 (configuration not stated)	2.1% (inactive)
CCOC(=O)c1ccc(NS(=O)(=O)c2c[nH]c(=O)[nH]c2=O)cc1	-10.5% (inactive)
Cc1ccc2nc3c(nc2c1)C(=O)c1ccccc1C3=O	-3.7% (inactive)
Cc1cc(C)nc(Nc2nc(CC(=O)Nc3nc(-c4ccco4)cs3)cs2)n1	69.6% (active)
Cc1ccc2c(c1)N(Cc1nc(-c3ccc(C)c(C)c3)no1)C(=O)CO2	-2.1% (inactive)
O=C(Nc1ccc(Cl)cc1[N+](=O)[O-])c1ccc(Cl)cc1	-0.2% (inactive)
COc1ccc2nc(SCC(=O)c3ccc(Cl)c(Cl)c3)[nH]c2c1	79.6% (active)
Cc1ccc(S(=O)(=O)NC(=O)NCCSCc2ccco2)cc1	25.5% (inactive) and 3.2% (inactive)
COc1cccc(/C=c2\sc3nc(=O)c(C)nn3c2=O)c1	1.4% (inactive)
O=C(Nc1cc(F)c2nc(N3CCCC3)ccc2c1)c1cccc(F)c1	0.1% (inactive)
Cc1ccc(C(=O)N2CCN(c3ccc(F)c(Cl)c3)C(=O)C2C)cc1 (configuration not stated)	69.1% (active)
CCC(CC)C(=O)N1CCN(c2ccc([N+](=O)[O-])cc2)CC1	-4.2% (inactive)
COCC(=O)N1CCCCC1c1nncn1CC1CC1 (configuration not stated)	3.4% (inactive)
Fc1ccc(-c2nc(-c3ccc(Cl)cc3)no2)cc1	-2.6% (inactive)
O=C(NCc1cccc(F)c1)C1CCc2sc(C(=O)N3CCCC3)cc2C1 (configuration not stated)	-2.5% (inactive)
COc1ccc(-c2c3c(=O)n(C)c(=O)n(C)c3cn2-c2ccc(Br)cc2)cc1	73.4% (active)
O=C(NCCc1ccccc1)C1CCN(S(=O)(=O)c2ccc(Br)cc2)CC1	98.3% (active)
Cc1ccc(C2CC(c3ccccc3)Nc3nnnn32)cc1 (configuration not stated)	-7% (inactive)
O=C(CCCC1=NS(=O)(=O)c2ccccc2N1)Nc1cccc(C(=O)O)c1	-7.1% (inactive)
CC(=O)N1CCc2sc(S(=O)(=O)N3CCN(c4ccccc4F)CC3)cc2C1	-5.6% (inactive)
O=[N+]([O-])c1ccc(-c2noc(COc3ccc(Cl)cc3Cl)n2)cc1	1.6% (inactive)
O=C(C1CCCN(c2nnc3ccc(Cl)cn23)C1)N1CCN(C2CCCCC2)CC1 (configuration not stated)	-2.9% (inactive)
CCC(=O)N1CCC(COc2ccccc2C(=O)N2CCCCC2)CC1	-0.7% (inactive)
O=C(CSc1nnc(NC(=O)c2cc(-c3ccco3)on2)s1)NC1CCCC1	60.9% (active)

SMILES	inhibition
CCn1cc(C2=CCN(S(=O)(=O)c3cccc(C)c3)CC2)c2cccnc21	-11% (inactive)
COc1ccccc1N1CCN(CC(=O)Nc2ncc(C)s2)C1=O	-2.4% (inactive)
CCn1c(-c2cc(NC(=O)c3ccncc3)n[nH]2)cc2ccccc21	-0.8% (inactive)
CC(=O)N1CCc2cc(N3CC(C(=O)Nc4cccc(F)c4)CC3=O)ccc21 (configuration not stated)	-3.7% (inactive)
O=C(CS(=O)(=O)CC(=O)c1ccccc1)c1ccccc1	-2.4% (inactive)
Cc1nc(-c2ccccc2)sc1C(=O)ON=C(N)c1ccc([N+](=O)[O-])o1	11.5% (inactive)
COc1ccc(NS(=O)(=O)c2c(C)cc(C)cc2C)c([N+](=O)[O-])c1	-4% (inactive)
COc1ccccc1OCC(=O)N1CCCCC1CCN1CCCCCC1 (configuration not stated)	-10.1% (inactive)
Cc1cccc(OCCNC(=O)CSc2ccc(C(F)(F)F)cc2[N+](=O)[O-])c1	-4.3% (inactive)
Cc1ccc(-n2c(O)c(C=Nc3cc(Cl)ccc3O)c(=O)[nH]c2=O)cc1	-0.1% (inactive)
CCN(CC)CCCNC(=O)C1CCN(S(=O)(=O)N2CCC3(CC2)OCCO3)CC1	-18.9% (inactive)
Cc1nc(N2CCC(C(N)=O)CC2)nc(NCc2ccco2)c1[N+](=O)[O-]	-9.6% (inactive)
COc1ccc(/C=C2/C(=O)N(c3ccccc3)N=C2C)c(OC)c1	2.6% (inactive)
O=C(c1ccc([N+](=O)[O-])cc1)N1CCN(c2cccc(Cl)c2)CC1	-2.7% (inactive)
COc1ccc(Cl)cc1NC(=O)CN(c1ccccc1)S(=O)(=O)c1ccccc1[N+](=O)[O-]	-6.5% (inactive)
COCCNC(=O)NCCCc1ccc(N(C)C)cc1	-1.5% (inactive)
COc1cc(C(=O)Nc2c3c(nn2-c2ccc(C)cc2C)CS(=O)(=O)C3)cc(OC)c1OC	-2.5% (inactive)
O=C(COc1ccc(F)cc1)Nc1nnc(C2CC(=O)N(c3ccccc3)C2)o1 (configuration not stated)	4.1% (inactive)
Cc1ccc(Cl)cc1NC(=O)C(=O)NCc1ccccn1	0.8% (inactive) and 0% (inactive)
CCCCOc1ccccc1/C=c1\sc2ncnn2c1=O	10.1% (inactive)
O=Cc1ccc(OCc2cccc(F)c2)c(Cl)c1	1.2% (inactive)
O=C(c1ccc(OCC2CCCN(C(=O)c3ccccn3)C2)cc1)N1CCCC1 (configuration not stated)	3.1% (inactive)
O=C(Cc1ccc(F)cc1)N1CCC(Nc2cccn3ncnc23)CC1	-7.3% (inactive)
O=C(NCCCNc1ccc([N+](=O)[O-])cc1Cl)c1ccccc1Br	4.9% (inactive)
COc1cc(Cl)c(NC(=O)C2CCCN(c3nccc(C)n3)C2)c(OC)c1 (configuration not stated)	2.3% (inactive)

SMILES	inhibition
COc1ccc(C2C=C(Nc3ccccc3)C(=O)N2c2ccccc2)c(OC)c1 (configuration not stated)	65.6% (active)
COc1ccc(NC(=O)CCC2CCN(c3cc(NC4CC4)ncn3)CC2)cc1	0.2% (inactive)
O=C(c1cccc(-n2cnnn2)c1)N1CCN(c2ccc(-c3cccs3)nn2)CC1	-10.3% (inactive)
Cc1cccc(NC(=O)CSc2nccn2C)c1C	-4.4% (inactive)
O=C(Nc1ccncc1)c1ccc([N+](=O)[O-])cc1Cl	0.3% (inactive)
COc1ccc(/C=C2\N=C(c3cc(OC)c(OC)c(OC)c3)OC2=O)cc1	-0.6% (inactive)
O=C(NCC1COC2(CCCC2)O1)c1ccccc1[N+](=O)[O-] (configuration not stated)	-1.9% (inactive)
COc1cccc(-c2cc3n(n2)CCCN(C(=O)Cc2ccsc2)C3)c1	-7.6% (inactive)
c1ccc2[nH]c(CSc3nc4ccccc4[nH]3)nc2c1	86% (active) and -1.3% (inactive)
CC(C)(C)NC(=O)N1CCC(CNC(=O)C(=O)Nc2cc(F)ccc2F)CC1	-4.8% (inactive)
Nc1ccc2nc(SCC(=O)NC3CC3)sc2c1	6.4% (inactive)
Cc1ccc(C(=O)N2CCC(CCOc3ccc(F)cc3)CC2)s1	4.5% (inactive)
CC(C)CC1=NN(C(=O)c2cccc(Cl)c2)C(O)(C(F)(F)F)C1 (configuration not stated)	2% (inactive)
Cc1nc(-c2ccncc2)nc2c1CC(=O)N2C1CCCC1	-7.5% (inactive)
O=C(Nc1cccs1)N1CCN(C(=O)C2CCCO2)CC1 (configuration not stated)	0.6% (inactive)
Cc1cccc(NC(=O)c2cc3c(CO)cnc(C)c3oc2=Nc2ccc3c(c2)OCO3)c1	-0.2% (inactive)
COc1ccccc1C(=O)Oc1ccc2c(c1)OC(=Cc1cccc(OC)c1OC)C2=O	-1.8% (inactive)
Cn1nc(-c2nnc(-c3ccccc3Cl)o2)c2c1CCN(C(=O)CCc1ccccc1)C2	-2.8% (inactive)
CC1C(=O)N(c2cccc(F)c2)CCN1C(=O)c1ccc(Cl)cc1 (configuration not stated)	-2.7% (inactive)
CC1=C(C(=O)Nc2ccc(Cl)cc2)C(c2ccc(Cl)cc2Cl)n2ncnc2N1 (configuration not stated)	6% (inactive)
CN1/C(=C/C(=O)c2ccc(I)cc2)Sc2ccccc21	-77.1% (inactive)
Cc1cccc(NS(=O)(=O)c2c(C)n[nH]c2C)c1C	-1.5% (inactive)
